Assay results reported in ChEMBL document CHEMBL1961873, “Compounds: GSK PKIS; Assays: Nanosyn kinase panel” (2012).

Experiments:
[1] = target: RAC-alpha serine/threonine-protein kinase (Homo sapiens) (UniProt P31749); settings: at 0.1 µM
[2] = target: RAC-alpha serine/threonine-protein kinase (Homo sapiens) (UniProt P31749); settings: at 1 µM
[3] = target: RAC-beta serine/threonine-protein kinase (Homo sapiens) (UniProt P31751); settings: at 0.1 µM
[4] = target: RAC-beta serine/threonine-protein kinase (Homo sapiens) (UniProt P31751); settings: at 1 µM
[5] = target: RAC-gamma serine/threonine-protein kinase (Homo sapiens) (UniProt Q9Y243); settings: at 0.1 µM
Chain of RAC-gamma serine/threonine-protein kinase (Homo sapiens) (Q9Y243 whole entry): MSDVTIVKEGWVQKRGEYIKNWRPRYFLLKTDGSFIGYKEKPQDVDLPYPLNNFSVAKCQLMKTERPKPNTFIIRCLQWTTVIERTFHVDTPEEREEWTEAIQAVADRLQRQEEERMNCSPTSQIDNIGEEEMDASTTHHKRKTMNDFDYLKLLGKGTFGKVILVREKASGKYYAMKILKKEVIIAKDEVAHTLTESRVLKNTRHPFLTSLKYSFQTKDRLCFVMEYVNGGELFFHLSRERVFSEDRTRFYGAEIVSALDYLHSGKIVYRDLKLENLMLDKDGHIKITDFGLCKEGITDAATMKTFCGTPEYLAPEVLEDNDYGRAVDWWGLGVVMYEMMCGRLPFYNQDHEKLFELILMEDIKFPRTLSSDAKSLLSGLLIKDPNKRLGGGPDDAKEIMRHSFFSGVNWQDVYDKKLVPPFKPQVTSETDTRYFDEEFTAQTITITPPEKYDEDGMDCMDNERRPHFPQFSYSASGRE

[6] = target: RAC-gamma serine/threonine-protein kinase (Homo sapiens) (UniProt Q9Y243); settings: at 1 µM
[7] = target: G protein-coupled receptor kinase 6 (Homo sapiens) (UniProt P43250); settings: at 0.1 µM
Chain of G protein-coupled receptor kinase 6 (Homo sapiens) (P43250 whole entry, looked up): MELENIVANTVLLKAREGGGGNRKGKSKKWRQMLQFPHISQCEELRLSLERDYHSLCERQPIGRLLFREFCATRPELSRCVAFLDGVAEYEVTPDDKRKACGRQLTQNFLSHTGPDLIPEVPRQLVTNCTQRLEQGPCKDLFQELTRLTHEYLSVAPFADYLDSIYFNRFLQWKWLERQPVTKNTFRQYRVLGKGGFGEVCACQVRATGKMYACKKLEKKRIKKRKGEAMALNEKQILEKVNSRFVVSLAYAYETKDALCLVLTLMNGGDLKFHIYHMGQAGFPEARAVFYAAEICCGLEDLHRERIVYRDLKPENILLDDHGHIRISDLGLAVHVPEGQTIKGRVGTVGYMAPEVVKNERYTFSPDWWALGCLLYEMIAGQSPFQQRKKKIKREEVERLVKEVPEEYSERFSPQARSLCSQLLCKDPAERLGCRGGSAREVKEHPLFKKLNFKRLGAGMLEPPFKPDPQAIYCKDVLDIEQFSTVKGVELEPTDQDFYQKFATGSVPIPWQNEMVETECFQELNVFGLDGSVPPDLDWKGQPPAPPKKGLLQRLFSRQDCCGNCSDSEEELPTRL

[8] = target: G protein-coupled receptor kinase 6 (Homo sapiens) (UniProt P43250); settings: at 1 µM
[9] = target: T1, Rhodopsin kinase GRK7 (Homo sapiens) (UniProt Q8WTQ7); settings: at 0.1 µM
T1 sequence (whole entry): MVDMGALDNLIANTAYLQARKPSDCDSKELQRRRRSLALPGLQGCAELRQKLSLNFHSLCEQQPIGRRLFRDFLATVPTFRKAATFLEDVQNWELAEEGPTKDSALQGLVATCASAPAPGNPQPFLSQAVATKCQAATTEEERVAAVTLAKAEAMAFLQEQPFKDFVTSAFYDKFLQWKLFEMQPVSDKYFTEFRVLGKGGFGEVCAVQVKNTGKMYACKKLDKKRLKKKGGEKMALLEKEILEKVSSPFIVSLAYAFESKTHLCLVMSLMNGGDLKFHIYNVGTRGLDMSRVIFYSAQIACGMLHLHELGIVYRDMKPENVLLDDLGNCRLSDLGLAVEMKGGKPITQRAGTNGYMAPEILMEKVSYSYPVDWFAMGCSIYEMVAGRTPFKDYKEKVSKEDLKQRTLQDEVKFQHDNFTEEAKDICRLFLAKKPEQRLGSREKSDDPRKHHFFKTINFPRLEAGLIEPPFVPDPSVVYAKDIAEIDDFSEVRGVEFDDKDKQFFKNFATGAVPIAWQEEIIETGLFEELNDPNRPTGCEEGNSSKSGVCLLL

[10] = target: T1, Rhodopsin kinase GRK7 (Homo sapiens); settings: at 1 µM
[11] = target: Serine/threonine-protein kinase MRCK alpha (Homo sapiens) (UniProt Q5VT25); settings: at 0.1 µM
[12] = target: Serine/threonine-protein kinase MRCK alpha (Homo sapiens) (UniProt Q5VT25); settings: at 1 µM
[13] = target: Serine/threonine-protein kinase MRCK beta (Homo sapiens) (UniProt Q9Y5S2); settings: at 0.1 µM
Chain of Serine/threonine-protein kinase MRCK beta (Homo sapiens) (Q9Y5S2 whole entry): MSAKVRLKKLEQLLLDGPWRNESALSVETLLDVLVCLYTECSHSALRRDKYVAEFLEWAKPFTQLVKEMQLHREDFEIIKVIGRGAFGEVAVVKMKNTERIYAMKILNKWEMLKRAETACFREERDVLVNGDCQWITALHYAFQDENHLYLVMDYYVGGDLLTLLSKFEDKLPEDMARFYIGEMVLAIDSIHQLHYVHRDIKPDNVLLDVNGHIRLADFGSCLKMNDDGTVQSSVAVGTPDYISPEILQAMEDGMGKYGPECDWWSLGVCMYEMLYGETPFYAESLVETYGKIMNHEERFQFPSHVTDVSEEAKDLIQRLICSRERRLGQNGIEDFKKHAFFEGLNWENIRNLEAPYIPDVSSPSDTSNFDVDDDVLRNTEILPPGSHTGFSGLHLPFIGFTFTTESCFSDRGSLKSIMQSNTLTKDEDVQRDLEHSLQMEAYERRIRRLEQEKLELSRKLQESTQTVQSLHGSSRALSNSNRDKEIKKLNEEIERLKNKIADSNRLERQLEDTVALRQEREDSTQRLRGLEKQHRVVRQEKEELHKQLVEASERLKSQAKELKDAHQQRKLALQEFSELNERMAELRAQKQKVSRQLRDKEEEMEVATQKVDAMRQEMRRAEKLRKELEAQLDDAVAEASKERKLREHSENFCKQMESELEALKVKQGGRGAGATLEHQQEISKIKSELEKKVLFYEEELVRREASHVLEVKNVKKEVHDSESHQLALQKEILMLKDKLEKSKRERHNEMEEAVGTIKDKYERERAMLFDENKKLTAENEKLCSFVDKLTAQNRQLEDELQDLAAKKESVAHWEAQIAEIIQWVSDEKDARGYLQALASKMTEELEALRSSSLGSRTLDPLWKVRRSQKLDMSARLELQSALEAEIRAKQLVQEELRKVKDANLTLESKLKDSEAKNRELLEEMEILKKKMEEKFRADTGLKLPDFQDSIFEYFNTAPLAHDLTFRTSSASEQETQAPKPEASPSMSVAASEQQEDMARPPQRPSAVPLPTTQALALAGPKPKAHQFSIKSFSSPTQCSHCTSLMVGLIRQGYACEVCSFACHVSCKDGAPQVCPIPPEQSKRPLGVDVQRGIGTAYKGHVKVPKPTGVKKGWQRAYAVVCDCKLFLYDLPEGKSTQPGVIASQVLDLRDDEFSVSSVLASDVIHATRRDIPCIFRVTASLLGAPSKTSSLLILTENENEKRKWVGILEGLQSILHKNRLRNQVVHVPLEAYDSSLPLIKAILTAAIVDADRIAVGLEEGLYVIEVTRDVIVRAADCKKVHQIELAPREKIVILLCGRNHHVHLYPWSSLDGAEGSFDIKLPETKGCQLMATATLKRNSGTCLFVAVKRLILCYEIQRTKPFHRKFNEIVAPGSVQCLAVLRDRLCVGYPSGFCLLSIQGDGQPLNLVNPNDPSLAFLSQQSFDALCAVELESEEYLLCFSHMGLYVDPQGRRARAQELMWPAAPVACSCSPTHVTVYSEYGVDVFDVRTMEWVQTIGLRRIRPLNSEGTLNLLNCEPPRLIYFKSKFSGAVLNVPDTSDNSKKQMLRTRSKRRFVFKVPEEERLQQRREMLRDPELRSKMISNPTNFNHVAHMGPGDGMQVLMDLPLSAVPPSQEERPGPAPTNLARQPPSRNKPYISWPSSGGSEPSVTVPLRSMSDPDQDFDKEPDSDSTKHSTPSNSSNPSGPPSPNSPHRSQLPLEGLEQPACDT

[14] = target: Serine/threonine-protein kinase MRCK beta (Homo sapiens) (UniProt Q9Y5S2); settings: at 1 µM
[15] = target: Ribosomal protein S6 kinase alpha-5 (Homo sapiens) (UniProt O75582); settings: at 0.1 µM
Chain of Ribosomal protein S6 kinase alpha-5 (Homo sapiens) (O75582 whole entry, looked up): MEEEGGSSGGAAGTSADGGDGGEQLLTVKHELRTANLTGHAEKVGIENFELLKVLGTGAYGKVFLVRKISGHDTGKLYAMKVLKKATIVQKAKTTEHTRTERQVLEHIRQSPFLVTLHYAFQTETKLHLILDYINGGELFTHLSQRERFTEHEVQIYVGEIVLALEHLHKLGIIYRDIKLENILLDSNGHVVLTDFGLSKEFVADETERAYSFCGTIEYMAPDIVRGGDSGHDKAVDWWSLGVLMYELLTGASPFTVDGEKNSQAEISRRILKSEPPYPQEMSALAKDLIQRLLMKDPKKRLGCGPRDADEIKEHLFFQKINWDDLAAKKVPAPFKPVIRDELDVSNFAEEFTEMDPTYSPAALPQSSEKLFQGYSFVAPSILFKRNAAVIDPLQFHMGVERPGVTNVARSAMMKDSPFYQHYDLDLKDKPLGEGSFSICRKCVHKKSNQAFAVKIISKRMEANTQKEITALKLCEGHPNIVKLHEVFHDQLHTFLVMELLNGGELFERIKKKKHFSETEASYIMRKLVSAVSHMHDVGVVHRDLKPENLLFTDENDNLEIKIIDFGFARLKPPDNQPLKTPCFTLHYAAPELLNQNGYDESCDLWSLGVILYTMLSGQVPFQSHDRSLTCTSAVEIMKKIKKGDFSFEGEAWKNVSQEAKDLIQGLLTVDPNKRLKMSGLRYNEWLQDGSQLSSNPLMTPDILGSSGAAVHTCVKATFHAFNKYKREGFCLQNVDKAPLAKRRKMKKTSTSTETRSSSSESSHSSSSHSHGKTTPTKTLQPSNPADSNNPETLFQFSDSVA

[16] = target: Ribosomal protein S6 kinase alpha-5 (Homo sapiens) (UniProt O75582); settings: at 1 µM
[17] = target: Ribosomal protein S6 kinase alpha-4 (Homo sapiens) (UniProt O75676); settings: at 0.1 µM
[18] = target: Ribosomal protein S6 kinase alpha-4 (Homo sapiens) (UniProt O75676); settings: at 1 µM
[19] = target: Ribosomal protein S6 kinase beta-1 (Homo sapiens) (UniProt P23443); settings: at 0.1 µM
Chain of Ribosomal protein S6 kinase beta-1 (Homo sapiens) (P23443 whole entry, looked up): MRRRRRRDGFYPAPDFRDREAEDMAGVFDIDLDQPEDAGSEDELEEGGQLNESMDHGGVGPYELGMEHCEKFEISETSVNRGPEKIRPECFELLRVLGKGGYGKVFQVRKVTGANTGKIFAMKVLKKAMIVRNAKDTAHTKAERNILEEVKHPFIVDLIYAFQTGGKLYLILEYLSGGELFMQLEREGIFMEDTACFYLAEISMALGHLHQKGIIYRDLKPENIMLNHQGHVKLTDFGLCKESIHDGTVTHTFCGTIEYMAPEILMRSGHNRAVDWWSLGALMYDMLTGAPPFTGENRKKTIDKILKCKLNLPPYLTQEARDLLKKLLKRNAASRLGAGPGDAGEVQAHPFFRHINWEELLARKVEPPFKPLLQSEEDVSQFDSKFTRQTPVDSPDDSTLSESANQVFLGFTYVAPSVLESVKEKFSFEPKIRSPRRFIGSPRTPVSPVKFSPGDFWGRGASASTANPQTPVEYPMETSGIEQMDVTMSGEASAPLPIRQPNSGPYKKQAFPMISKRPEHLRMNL

[20] = target: Ribosomal protein S6 kinase beta-1 (Homo sapiens) (UniProt P23443); settings: at 1 µM

Chain of RAC-alpha serine/threonine-protein kinase (Homo sapiens) (P31749 whole entry): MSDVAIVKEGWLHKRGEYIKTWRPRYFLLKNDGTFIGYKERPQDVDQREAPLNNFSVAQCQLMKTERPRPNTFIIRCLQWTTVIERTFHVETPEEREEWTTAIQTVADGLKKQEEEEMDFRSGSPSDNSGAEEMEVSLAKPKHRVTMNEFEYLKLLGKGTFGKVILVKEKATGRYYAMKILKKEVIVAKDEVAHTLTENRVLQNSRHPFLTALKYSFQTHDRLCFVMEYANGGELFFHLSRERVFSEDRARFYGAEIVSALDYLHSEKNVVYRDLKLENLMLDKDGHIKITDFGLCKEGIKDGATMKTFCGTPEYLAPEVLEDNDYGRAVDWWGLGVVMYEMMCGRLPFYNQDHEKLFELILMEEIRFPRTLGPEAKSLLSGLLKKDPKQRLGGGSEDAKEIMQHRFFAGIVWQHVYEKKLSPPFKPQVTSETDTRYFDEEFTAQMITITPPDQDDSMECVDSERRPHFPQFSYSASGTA
Chain of RAC-beta serine/threonine-protein kinase (Homo sapiens) (P31751 whole entry): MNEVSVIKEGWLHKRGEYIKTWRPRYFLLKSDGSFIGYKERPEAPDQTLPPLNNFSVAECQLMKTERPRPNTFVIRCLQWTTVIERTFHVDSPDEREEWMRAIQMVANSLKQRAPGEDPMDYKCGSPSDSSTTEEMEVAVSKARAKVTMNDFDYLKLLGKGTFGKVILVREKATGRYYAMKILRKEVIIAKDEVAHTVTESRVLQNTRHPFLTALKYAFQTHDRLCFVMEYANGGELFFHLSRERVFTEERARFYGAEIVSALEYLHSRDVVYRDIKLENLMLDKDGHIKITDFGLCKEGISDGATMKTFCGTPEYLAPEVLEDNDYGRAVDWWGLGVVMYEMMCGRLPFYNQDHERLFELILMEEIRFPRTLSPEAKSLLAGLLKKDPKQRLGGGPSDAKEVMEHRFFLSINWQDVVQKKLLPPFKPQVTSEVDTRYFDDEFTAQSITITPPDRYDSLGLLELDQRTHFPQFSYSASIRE

Compound	inhibition [1] [%]	inhibition [2] [%]	inhibition [3] [%]	inhibition [4] [%]	inhibition [5] [%]	inhibition [6] [%]	inhibition [7] [%]	inhibition [8] [%]	inhibition [9] [%]	inhibition [10] [%]	inhibition [11] [%]	inhibition [12] [%]	inhibition [13] [%]	inhibition [14] [%]	inhibition [15] [%]	inhibition [16] [%]	inhibition [17] [%]	inhibition [18] [%]	inhibition [19] [%]	inhibition [20] [%]
COc1cc2ncn(-c3cc(OCCc4ccccc4)c(C(N)=O)s3)c2cc1OC	0.55	0.01	1.52	0.89	1.12	-0.88	-2.45	-0.33	2.29	2.5	1.17	2.94	1.02	1.01	1.83	0.4	0.49	0.9	1.13	0.05
COc1ccc2cc(-c3c(-c4ccncc4)nc(-c4ccc(S(C)(=O)=O)cc4C)n3C)ccc2c1	1.8	1.99	2.93	2.26	2.8	4.98	5.87	8.14	4.36	8.69	0.29	1.6	2.15	1.98	3.82	5.44	7.21	9.9	1.75	3.34
NS(=O)(=O)c1ccc(N/N=C2\C(=O)Nc3ccc(C(=O)NCCCn4ccnc4)cc32)cc1	-0.12	0.95	2.05	2.17	0.96	2.49	5.79	16.3	7.64	18	0.3	7.89	0.34	5.24	9.46	11.1	3.85	13.7	1.91	8.54
Cc1nnc(-c2ccc(C)c(-c3ccc(C(=O)NCc4ccc(Cl)cc4)cc3)c2)o1	-1.66	-2.4	0.03	-2.39	0.07	-0.93	5.17	5.38	4.29	9.45	0.16	1.24	0.69	-0.22	1.45	1.55	3.07	3.61	1.21	2.04
COC(=O)Nc1nc2ccc(Sc3ccc(NC(=O)Nc4cc(C(F)(F)F)ccc4F)cc3)cc2[nH]1	0.65	0.76	-0.16	-0.51	0.73	0.99	2.62	-0.1	-0.34	-6.83	0.78	0.4	-0.23	-1	1.97	2.08	0.7	0.37	78.2	7.6
CS(=O)(=O)CCNCc1ccc(-c2ccc3ncnc(Nc4ccc(OCc5ccccc5)c(Br)c4)c3c2)o1	-2.58	-2.2	-3.3	-3.04	-3.44	-0.54	-2.27	2.12	10.1	0.45	-6.6	-3.23	-0.18	-0.76	1.16	-1.75	2.02	0.82	0.95	0.5
CCS(=O)(=O)c1ccc(OC)c(Nc2ncc(-c3ccccc3Cl)o2)c1	0.85	0.46	0.22	0.16	0.76	0.93	2.4	-0.11	-1.21	-6.79	-0.23	1.6	-0.41	0.3	0.87	3.53	0.38	1.77	0.04	2.73
NC(=O)Cc1ccccc1Oc1nccc(-c2c(-c3ccc(F)cc3)ncn2C2CCNCC2)n1	0.16	0.12	1.23	0.29	0.15	1.21	-1.33	-0.72	1	1.09	0.16	-0.52	-0.05	1.05	2.22	1.53	-1.39	1.64	0.73	1.27
Nc1nccc(-c2c(-c3ccc(F)cc3)ncn2C2CCC(O)CC2)n1 (stereo not given)	-1.5	-1.14	-2.08	-1.44	-1.82	0.5	1.78	-1.92	-3.24	-1.89	-0.25	-0.81	0.88	0.56	-1.03	-0.24	-1.62	-0.73	-1.59	-1.84
Cc1ccc(C(=O)NC(C)C)cc1-c1ccc(C(=O)NCC2CC2)cc1	-2.54	-2.49	-4.74	-3	-3.94	-1.32	-3.15	-2.12	-1.17	-7.32	0.02	-2.08	0.15	0.39	-3.69	-3.9	-1.65	-2.17	-2.1	-2.29
O=C1NC(=O)C(c2cccc(Cl)c2)=C1Nc1ccc(Cl)c(C(=O)O)c1	0.08	1.15	1.52	0.7	1.61	0.58	4.67	8.66	13.2	9.31	1.43	4.38	0.15	-0.05	3.03	2.1	2.51	2.85	0.51	1.96
O=C1Nc2ccccc2/C1=C/Nc1ccc(-n2cncn2)cc1	0.19	-0.09	1.56	0.9	0.39	2.21	7.2	14.8	5.5	14.9	0.72	3.59	0.37	1.08	5.48	8.54	3.95	13.4	2.05	9.06
Fc1ccc(-c2c(-c3ccncc3)nc3n2CCS3)cc1	-3.71	-2.76	-2.67	-1.63	-3.31	-0.46	5.32	4.18	2.86	7.9	1.61	5.14	2.15	9.93	3.9	8.14	4.42	8.86	0.97	2.52
NCc1ccc(-n2c(-c3nonc3N)nc3cnccc32)cc1	3.84	15.8	3.5	15.1	1.72	20.5	5.51	7.31	9.11	15.5	43.4	90.6	59.8	83.5	54.7	78.7	20.1	63.3	21.3	69.9
O=C(Nc1n[nH]c2cc(-c3cc(F)ccc3F)ccc12)C1CC1	0.77	0.09	1.23	1.89	1.03	2.68	2.61	3.76	1.22	6.2	-0.78	-3.13	-0.23	-0.47	1.91	1.12	1.8	3.08	1.01	1.58
COc1cc2ncn(-c3cc(OCc4cccs4)c(C(N)=O)s3)c2cc1OC	-2.85	-1.83	-1.63	-2.73	-3.06	-3.04	4.35	17.9	5.59	13	2.82	7.52	1.67	1.38	2.22	5.4	4.25	8	1.35	3.91
O=C(Nc1n[nH]c2nc(-c3ccco3)ccc12)C1CC1	-0.33	0.8	0.45	0.89	0.35	0.8	1.97	-2.2	-1.29	-7.98	-0.04	-0.15	0.63	3.54	6.97	8.4	1.68	3.29	1.44	2.43
COc1cc(Nc2ncc(-c3ccccc3)o2)cc(OC)c1OC	-1.72	-1.61	-2.18	-1.88	-1.76	1.14	-1.02	-0.02	3.87	-9.33	2.53	3.73	0.08	0.86	0.23	0.82	-1.71	0.02	-0.45	3.55
CCc1nccc2c1nc(-c1nonc1N)n2CC	-0.45	0.43	0.34	1.71	0.28	0.55	-0.76	-2.13	-2.75	2.78	0.8	1.36	0.74	3.39	6.51	37.7	2.18	19.5	10.5	49.6
CS(=O)(=O)CCNCc1cc(-c2cc3c(Nc4ccc(OCc5cccc(F)c5)c(Cl)c4)ncnc3s2)cs1	0.79	0.35	0.7	1.93	1.15	3.27	6.28	6.32	8.59	4.24	2.36	5.45	-0.63	2.8	2.17	1.79	3.41	4.94	2.17	4.75
Fc1ccc(-c2ncn(C3CCNCC3)c2-c2ccnc(Oc3ccc(F)c(F)c3)n2)cc1	-3	-3.59	-3.3	-2.56	-2.6	-1.9	-0.72	2.05	9.11	1.73	-3.08	-2.58	-0.68	-0.35	0.54	-0.7	3.37	4.69	0.73	0.63
CN(C)CCOc1ccc(-c2cc(-c3ccc4c(c3)CCC4=NO)c(-c3ccncc3)o2)cc1	-0.58	-0.16	-0.71	-0.42	-0.65	5.79	-3.48	-0.1	2.18	-5.7	-0.43	-0.33	-0.99	-2.76	-1.98	-2.88	0.1	-2.21	-1.83	-2.77
